Laboratory results reported in ChEMBL document CHEMBL4513216, “Probing the Open Global Health Chemical Diversity Library for Multistage-Active Starting Points for Next-Generation Antimalarials” (ACS Infect Dis, 2020).
Out of some 68,000 compounds screened, about 2,700 (4%) showed an effect of 50% or more. Many of the other results were omitted from the sample, so strong results are more common in it than they were.

System: Plasmodium berghei
Assay: Screen against P. berghei liver stage (PbLuc), transformed with Luciferase, at 2uM
Format: functional, HepG2
Conditions: tested at 2 uM

In order of rising INHIBITION:
1. CN(CC(=O)NCc1ccccn1)C1CCCN(c2cccnn2)C1 (stereo unspecified)  -117.12%
2. Cc1nc(CN(C)C2CCN(Cc3nc4ccccc4s3)C2)no1 (stereo unspecified)  -75.02%
3. Cc1ccccc1-n1nc(C)c(CN(C)C(C)Cc2ccccn2)c1C (stereo unspecified)  -74.1%
4. CC(C)c1nc(CN(C)C2CCCN(c3cccnn3)C2)no1 (stereo unspecified)  -68.26%
5. Cc1c(C(=O)NCC(C)(C)S(C)(=O)=O)cccc1-c1ccccn1  -62.92%
6. COc1cc(C(=O)N(Cc2cnn(C)c2)C(C)C)ccc1OCC(N)=O  -61.5%
7. CC(=O)N(C)c1nc(CN2CCCC2Cn2nc(C)cc2C)cs1 (stereo unspecified)  -43.47%
8. CC(C)Nc1ncnc2c1CCN(C(=O)NCc1cccc(F)c1)CC2  -36.75%
9. COCCNc1ccc(CC2CCCN(Cc3c[nH]cn3)C2)nn1 (stereo unspecified)  -35.23%
10. CC(=O)NCCNC(=O)Nc1ccc(Br)cc1C(C)C  -34.04%
11. CN(C)c1ncc(-c2ccncc2)c(CCNC(=O)C2CC2)n1  -33.32%
12. COc1cc(C(=O)N(Cc2cnn(C)c2)C(C)C)ccc1OC(C)C  -31.57%
13. CCOc1ccccc1C(=O)NC(CC(=O)O)c1cccs1 (stereo unspecified)  -23.34%
14. COCCC(=O)Nc1cnn(COc2ccc(F)cc2Cl)c1  -17.37%
15. c1csc(-c2noc(CCCNC3CCc4ncnn4C3)n2)c1 (stereo unspecified)  -15.69%
16. O=C(NC1CC1)c1cc(C2CCCN(Cc3ccccn3)C2)no1 (stereo unspecified)  -15.37%
17. Cc1nnc2n1CCN(C(=O)CN1C(=O)CSc3ccccc31)C2  -14.79%
18. CC(C)c1nn(C)c(Cl)c1CNC1CCOc2ccccc21 (stereo unspecified)  -14.17%
19. CN1CCC(Cc2noc(CCc3nc4ccccc4nc3O)n2)CC1  -14%
20. CN(C)c1ccc(CN2CCN(c3ccc(C#N)cc3)C(=O)C2)cn1  -13.81%
21. Cc1nc(C(=O)N2CCC(c3cc(CCO)n(C)n3)C2)co1 (stereo unspecified)  -13.45%
22. CN(Cc1noc(C2CC2)n1)C1CCCN(c2cccnn2)C1 (stereo unspecified)  -13.24%
23. O=C(COc1coc(CN2CCCCC2)cc1=O)NCc1ccccc1  -11.78%
24. CC(C)N1CCOCC2(CCN(c3cnccn3)CC2)C1  -10.43%
25. Cc1cccc(CN2CCC3(CCCN(C(=O)N4CCCC4)C3)C2=O)n1 (stereo unspecified)  -9.14%
26. Cc1ccc(C(=O)N2CCC3(CCCCC3)C2)c(=O)[nH]1  -8.54%
27. CC(C)c1nnc(CN(C)C(c2ccccc2)c2ccc(F)cc2)o1 (stereo unspecified)  -7.07%
28. CNCC[C@H]1CC(C)(C)Oc2ccc(C)cc21  -7.01%
29. O=S1(=O)CCC(n2nc(COc3ccccc3)nc2-c2cnccn2)C1 (stereo unspecified)  -5.42%
30. Cc1nc(CCNC(Cc2ccncc2)C(F)(F)F)cs1 (stereo unspecified)  -2.89%
31. Cc1nc(CN(C)C2CCN(Cc3nc4ccccc4n3C)C2)no1 (stereo unspecified)  -2.87%
32. Cc1cc(C)n(CC2CCN(CC(O)COc3ccccc3)CC2)n1 (stereo unspecified)  -1.96%
33. Cc1ccc(N2CCCC(N(C)Cc3cc(C)on3)C2)nn1 (stereo unspecified)  -1.21%
34. CSCCC(Nc1nc(C)cc(C)n1)C(=O)NCC1CCOCC1 (stereo unspecified)  0.62%
35. Cc1nn(-c2ccccc2)c(C)c1CN1CCNCC1  1.79%
36. Cc1c(C(=O)NCCCS(C)(=O)=O)cccc1-c1ccccn1  3.63%
37. Cn1ncc2c(=O)[nH]c(CN(Cc3ccco3)C3CC3)nc21  5.09%
38. CCN(C)Cc1n[nH]c(=O)n1-c1cc(F)ccc1C  5.78%
39. CN(CC(=O)Nc1ccncc1)C1CCCN(c2cccnn2)C1 (stereo unspecified)  7.13%
40. COCCC(=O)NC(C)(C(N)=O)c1cccc(Cl)c1 (stereo unspecified)  7.37%
41. COc1ccc(C(=O)N(Cc2cnn(C)c2)C(C)C)cc1Br  9.36%
42. CC(C)(O)CCc1cccc(C(=O)NCCC2=CSC3=NCCCN23)c1  9.51%
43. NCCC(=O)N1CCC2(CC1)CN(C(=O)Cc1ccc(Cl)cc1)CCO2  10.62%
44. COCCN1CCOCC12CCN(c1cnccn1)CC2  10.71%
45. CN(C)C(=O)c1c[nH]nc1C1CCN(S(=O)(=O)c2cccc(Cl)c2)CC1  13.02%
46. Cc1n[nH]c(C)c1C1COCCN1C(=O)Cc1cccc(F)c1 (stereo unspecified)  13.24%
47. Cc1cc(CN(C)C2CCCN(c3cccnn3)C2)on1 (stereo unspecified)  13.35%
48. CCn1nccc1CNc1nc(N)nc2c1nc(C)n2C  14.79%
49. Cc1nc(CN(C)C2CCN(CC3CCC3)C2)no1 (stereo unspecified)  15.28%
50. CC(C)Cn1cnc2ccc(NC(=O)CCCn3cccn3)cc2c1=O  16.03%
51. Cc1nc(CN(C)C2CCN(CCCc3ccccc3)C2)no1 (stereo unspecified)  16.25%
52. CNC(=O)N1CCC2(COCc3c(C)nc(NCc4ccco4)nc32)C1 (stereo unspecified)  16.91%
53. CC1COCCN1Cc1nc(-c2ccc(Br)s2)no1 (stereo unspecified)  17.31%
54. O=C(c1cccnc1Oc1ccc(Cl)cc1)N1CC[C@@H](O)C1  18.2%
55. CCCC(NC(=O)c1cc(C2CC2)[nH]n1)c1nnc2ccccn12 (stereo unspecified)  19.42%
56. Cc1ccn(CCC(=O)NCc2ccc(C)o2)n1  19.49%
57. CCc1cnc(C)nc1NC(C)C(=O)Nc1cc(F)ccc1C (stereo unspecified)  20.32%
58. O=C(c1ccco1)N1CCC2(CCC(=O)N2Cc2ccccc2)CC1  21.06%
59. Fc1ccc(-c2noc3c2CN(CC2CC2)CC3)cc1F  21.49%
60. CN(C)C(=O)Cc1ccccc1NCc1noc(-c2ccccc2)n1  22.19%
61. CC(NC(=O)CCCn1cnc2ccccc2c1=O)c1ncn[nH]1 (stereo unspecified)  22.27%
62. Cc1ccc(CN2CCC3(CCC(=O)N3CC(=O)N(C)C)CC2)s1  22.71%
63. CCOc1ccc(C(=O)N(Cc2cnn(C)c2)C(C)C)cc1OCC  23.42%
64. Cn1cnc2ccc(NC(=O)CCCn3cccn3)cc2c1=O  25.61%
65. O=C(NC1CCN(c2ncccc2F)C1)c1cccc(-n2ccnn2)c1 (stereo unspecified)  25.78%
66. COC(=O)COc1nc(CC(C)C)c2c(c1C#N)CCCC2  26.06%
67. CN(Cc1ccc(C(=O)Nc2sccc2C#N)cc1)Cc1ccno1  26.74%
68. Cc1ccc(CN2CCN(c3cncc(N(C)C)n3)CC2=O)cc1C  27.72%
69. CC(C)c1noc(CN2CCOCC2C)n1 (stereo unspecified)  27.86%
70. NCc1n[nH]c(=O)n1-c1ccccc1Oc1ccccc1  28.73%
71. Cc1cccc(CN2CCC3(CCCN(C(=O)CN(C)C)C3)C2=O)n1 (stereo unspecified)  28.95%
72. Cc1nnc(C(C)N(C)Cc2c(C)nn(-c3ccccc3C)c2C)o1 (stereo unspecified)  29.39%
73. CNC(=O)C(NC(=O)c1nccn2ccnc12)c1ccc(F)c(F)c1 (stereo unspecified)  29.53%
74. COc1ncccc1C(=O)N1CCn2c(COCC3CC3)cnc2C1C (stereo unspecified)  30.38%
75. CC1CCN(C(=O)[C@@H]2C[C@@H]3CCN(Cc4nccs4)C[C@H]3O2)CC1  31.76%
76. N#Cc1cccc(CN2Cc3nccn3CC(CN3CCCC3)C2)c1 (stereo unspecified)  32.04%
77. CN(C(=O)c1cn(C)cn1)[C@@H]1CCC[C@@H](Oc2ccccc2)[C@@H]1O  32.81%
78. O=C(c1ccco1)N1CCC2(CCC(=O)N2Cc2cccc(F)c2)CC1  33.16%
79. Cc1nnc(CN(C)Cc2ccc(C(=O)Nc3sccc3C#N)cc2)o1  33.9%
80. CC(C)NC(=O)CCCn1cnc2ccccc2c1=O  35.43%
81. Cc1ncsc1-c1nnc(C2CCN(Cc3cccc(F)c3F)CC2)o1  35.56%
82. Cc1cccc(CC(=O)N2CCOCC2c2c(C)n[nH]c2C)c1 (stereo unspecified)  37.57%
83. CN(Cc1cccnc1)CC1CNCc2nccn2C1 (stereo unspecified)  37.65%
84. O=C(c1cc(C2CCCN(Cc3ccccn3)C2)no1)N1CCCC1 (stereo unspecified)  39.48%
85. O=C(c1ccccn1)N1CCCC(c2ncncc2-c2ccncc2)C1 (stereo unspecified)  39.9%
86. COc1ccc2cnn(CC(=O)NC3CCCC3)c(=O)c2c1OC  45.14%
87. COCCN1CCOCC2(CCN(c3cnccn3)CC2)C1  50.85%
88. Cc1nc(CN(C)C2CCCN(c3cccnn3)C2)no1 (stereo unspecified)  51.21%
89. COCC(C)NC(=O)CCCn1cnc2ccccc2c1=O (stereo unspecified)  51.36%
90. Cc1cccc(CN2CCC3(CCCN(C(=O)N(C)C)C3)C2=O)n1 (stereo unspecified)  51.81%
91. COCCn1cnc2ccc(NC(=O)CCCn3cccn3)cc2c1=O  52.05%
92. Cc1nnc(C(C)N(C)Cc2c(C)nn(-c3ccccc3)c2C)o1 (stereo unspecified)  52.08%
93. COc1cc(C(=O)N(Cc2cnn(C)c2)C(C)C)ccc1C  53.98%
94. Cc1nc(CN(C)C2CCN(Cc3ccc4ccccc4n3)C2)no1 (stereo unspecified)  55.7%
95. O=C(CCn1cccc1)NCc1ccc(CN2CCCCCC2)o1  56.24%
96. Cc1c(C(=O)NCCC(=O)N2CCCC2)cccc1-c1ccccn1  59.67%
97. COc1ccc(C(=O)N(Cc2cnn(C)c2)C(C)C)cc1OC(F)F  60.09%
98. Cc1ccc(CN2CCN(Cc3ccc(N(C)C)nc3)CC2=O)cc1C  61.3%
99. CCc1nnc(C(C)N(C)Cc2c(C)nn(-c3ccccc3)c2C)o1 (stereo unspecified)  63.1%
100. COCCCNC(=O)CN(C)C1CCCN(c2cccnn2)C1 (stereo unspecified)  64.16%
101. Cc1nnsc1CN(C)Cc1ccc(C(=O)Nc2sccc2C#N)cc1  67.28%
102. Cc1cccc(CN2C(=O)CCC23CCN(C(=O)c2ccco2)CC3)c1  70.48%
103. CCCNC(=O)c1cc(C2CCCN(Cc3ccccn3)C2)no1 (stereo unspecified)  72.41%
104. Cc1cccc(CCC(=O)N2CCOCC2c2c(C)n[nH]c2C)c1 (stereo unspecified)  74.35%
105. Cc1nc(CN(C)C2CCCN(c3ccccc3)C2)no1 (stereo unspecified)  74.35%
106. Cc1ccc(N2CCCC(N(C)Cc3cc(C)no3)C2)nn1 (stereo unspecified)  75.47%
